Measured values reported in PubChem BioAssay (EPA / NIEHS).
Results filed as inconclusive are left out. Active and inactive are the calls of the source. The calls were made as follows: active = hit-call score of the fitted dose curve at least 0.9, where 1 is the maximum; inconclusive = response in the unintended direction; inactive = score below 0.9.

The compounds below were run against human Phosphodiesterase 10 (PDE10), PDE10A (gene 10846) (UniProt Q9Y233) (assay: NVS_ENZ_hPDE10: NovaScreen (NVS) Enzymatic Assay for human Phosphodiesterase 10 (PDE10) (AID 2283195)).
Procedure: NVS_ENZ_hPDE10 is a biochemical, single-readout assay that uses extracted gene-proteins in a cell-free assay. Measurements were taken 1 hour after chemical dosing in a 384-well plate.NVS_ENZ_hPDE10 is one of one assay component(s) measured or calculated from the NVS_ENZ_hPDE10 assay. It is designed to make measurements of enzyme activity, a form of enzyme reporter, as detected with fluorescence intensity signals by Fluorescence and electrophoretic mobility shift technology.Data from the assay component NVS_ENZ_hPDE10 was analyzed into 1 assay endpoint. This assay endpoint, NVS_ENZ_hPDE10, was analyzed in the positive analysis fitting direction relative to DMSO as the negative control and baseline of activity. Using a type of enzyme reporter, loss-of-signal activity can be used to understand changes in the enzymatic activity as they relate to the gene PDE10A. Furthermore, this assay endpoint can be referred to as a primary readout, because this assay has produced multiple assay endpoints where this one serves a enzymatic activity function. To generalize the intended target to other relatable targets, this assay endpoint is annotated to the esterase intended target family, where the subfamily is phosphodiesterase.
Binding assays used specific radioligands (tritiated, iodinated) with non-radioactive competitive displacement ligands in agonist or antagonist protocols (as indicated) and various reference compounds and inhibitors to titrate specific binding to receptors and transporters. Most enzyme assays (CYPs, kinases, phosphatases, proteases, HDACs) used recombinant protein and specific substrates (fluorescence mostly, some colorimetric and radioactive) and inhibitors, followed by a biochemical separation of substrate and product. All assays for the biochemical HTS were initially run in duplicate at a single concentration (10 uM for CYP450 assays and 25 uM for all others). Assay-chemical combinations meeting a pre-defined threshold (e.g., 30% inhibition and other criteria defined below) were then run in singleton concentration-response format with maximum concentration of 20 uM for CYPs and 50 uM for all others. Each assay was run with positive and negative controls, and concurrent controls on every plate. The follow-up (secondary) screen tested active chemical-pairs in concentration series, as well as a few additional assays not tested in the primary screen, some selected negative inactives, and several cases re-run in the concentration series for confirmatory purposes.

Sequence of human Phosphodiesterase 10 (PDE10), PDE10A (gene 10846) (Q9Y233 whole entry, looked up): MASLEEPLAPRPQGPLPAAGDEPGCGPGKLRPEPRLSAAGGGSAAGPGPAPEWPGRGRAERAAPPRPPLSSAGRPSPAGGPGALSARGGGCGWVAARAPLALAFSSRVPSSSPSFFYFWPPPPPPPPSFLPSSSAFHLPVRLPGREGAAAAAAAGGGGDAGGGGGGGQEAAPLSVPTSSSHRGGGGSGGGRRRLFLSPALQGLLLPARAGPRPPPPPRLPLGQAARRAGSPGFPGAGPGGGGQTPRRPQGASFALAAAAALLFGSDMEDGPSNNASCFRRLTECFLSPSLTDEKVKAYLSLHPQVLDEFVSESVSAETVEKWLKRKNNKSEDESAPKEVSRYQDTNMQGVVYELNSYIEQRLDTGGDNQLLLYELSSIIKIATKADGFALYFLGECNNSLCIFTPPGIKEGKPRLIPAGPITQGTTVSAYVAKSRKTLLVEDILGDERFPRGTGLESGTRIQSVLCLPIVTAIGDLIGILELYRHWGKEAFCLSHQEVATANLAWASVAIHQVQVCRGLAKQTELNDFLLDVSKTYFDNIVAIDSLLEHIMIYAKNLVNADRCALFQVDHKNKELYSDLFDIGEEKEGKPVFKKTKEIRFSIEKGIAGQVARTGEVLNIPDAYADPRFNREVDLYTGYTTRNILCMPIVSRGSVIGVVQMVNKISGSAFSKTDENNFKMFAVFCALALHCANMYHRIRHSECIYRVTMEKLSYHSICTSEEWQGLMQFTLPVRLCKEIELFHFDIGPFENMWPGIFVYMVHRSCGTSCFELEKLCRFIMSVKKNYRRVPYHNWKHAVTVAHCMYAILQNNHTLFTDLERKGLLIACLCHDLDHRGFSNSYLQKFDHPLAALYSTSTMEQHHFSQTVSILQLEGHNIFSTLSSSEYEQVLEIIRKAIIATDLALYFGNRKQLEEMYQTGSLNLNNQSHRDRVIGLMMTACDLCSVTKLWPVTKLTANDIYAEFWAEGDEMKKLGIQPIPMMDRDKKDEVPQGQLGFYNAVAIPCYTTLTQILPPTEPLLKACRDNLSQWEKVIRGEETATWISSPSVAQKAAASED

**Q.** With `Brc1ccccn1` as the compound, how does the outcome read?
**A.** Its outcome is “inactive”.

**Q.** With `CCN(CC)c1ccc2c(c1)Oc1cc(N(CC)CC)ccc1C21OC(=O)c2ccccc21` as the compound, how does the outcome read?
**A.** The outcome was “inactive”.

**Q.** With `Nc1cccnc1N` as the compound, how does the outcome read?
**A.** Its outcome is “inactive”.

**Q.** For `O=C(Cl)c1ccc(Cl)cc1Cl`, which outcome is on record?
**A.** Its outcome is “inactive”.

**Q.** How did the outcome turn out when `C#CC(O)CCC` (stereo not given) was run?
**A.** Its outcome is “inactive”.

**Q.** How did the outcome turn out when `Nc1cc([N+](=O)[O-])cc(Cl)c1O` was run?
**A.** The outcome was “inactive”.

**Q.** For `O=C1C=CC(=O)N1c1ccc(Cc2ccc(N3C(=O)C=CC3=O)cc2)cc1`, which outcome is on record?
**A.** Its outcome is “inactive”.

What follows are compounds tested against human Vascular Endothelial Growth Factor Receptor 1 (VEGFR1), FLT1 (gene 2321) (UniProt P17948) (assay: NVS_ENZ_hVEGFR1: NovaScreen (NVS) Enzymatic Assay for human Vascular Endothelial Growth Factor Receptor 1 (VEGFR1) (AID 2283226)).
Summary of the method: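 Cell-free assay of recombinant human VEGFR1 kinase with substrate, measured 1 h after dosing; fluorescence with electrophoretic mobility-shift separation of substrate and product, referenced to DMSO; primary screen at 25 uM in duplicate, actives then run in concentration series.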

Sequence of human Vascular Endothelial Growth Factor Receptor 1 (VEGFR1), FLT1 (gene 2321) (P17948 whole entry, looked up): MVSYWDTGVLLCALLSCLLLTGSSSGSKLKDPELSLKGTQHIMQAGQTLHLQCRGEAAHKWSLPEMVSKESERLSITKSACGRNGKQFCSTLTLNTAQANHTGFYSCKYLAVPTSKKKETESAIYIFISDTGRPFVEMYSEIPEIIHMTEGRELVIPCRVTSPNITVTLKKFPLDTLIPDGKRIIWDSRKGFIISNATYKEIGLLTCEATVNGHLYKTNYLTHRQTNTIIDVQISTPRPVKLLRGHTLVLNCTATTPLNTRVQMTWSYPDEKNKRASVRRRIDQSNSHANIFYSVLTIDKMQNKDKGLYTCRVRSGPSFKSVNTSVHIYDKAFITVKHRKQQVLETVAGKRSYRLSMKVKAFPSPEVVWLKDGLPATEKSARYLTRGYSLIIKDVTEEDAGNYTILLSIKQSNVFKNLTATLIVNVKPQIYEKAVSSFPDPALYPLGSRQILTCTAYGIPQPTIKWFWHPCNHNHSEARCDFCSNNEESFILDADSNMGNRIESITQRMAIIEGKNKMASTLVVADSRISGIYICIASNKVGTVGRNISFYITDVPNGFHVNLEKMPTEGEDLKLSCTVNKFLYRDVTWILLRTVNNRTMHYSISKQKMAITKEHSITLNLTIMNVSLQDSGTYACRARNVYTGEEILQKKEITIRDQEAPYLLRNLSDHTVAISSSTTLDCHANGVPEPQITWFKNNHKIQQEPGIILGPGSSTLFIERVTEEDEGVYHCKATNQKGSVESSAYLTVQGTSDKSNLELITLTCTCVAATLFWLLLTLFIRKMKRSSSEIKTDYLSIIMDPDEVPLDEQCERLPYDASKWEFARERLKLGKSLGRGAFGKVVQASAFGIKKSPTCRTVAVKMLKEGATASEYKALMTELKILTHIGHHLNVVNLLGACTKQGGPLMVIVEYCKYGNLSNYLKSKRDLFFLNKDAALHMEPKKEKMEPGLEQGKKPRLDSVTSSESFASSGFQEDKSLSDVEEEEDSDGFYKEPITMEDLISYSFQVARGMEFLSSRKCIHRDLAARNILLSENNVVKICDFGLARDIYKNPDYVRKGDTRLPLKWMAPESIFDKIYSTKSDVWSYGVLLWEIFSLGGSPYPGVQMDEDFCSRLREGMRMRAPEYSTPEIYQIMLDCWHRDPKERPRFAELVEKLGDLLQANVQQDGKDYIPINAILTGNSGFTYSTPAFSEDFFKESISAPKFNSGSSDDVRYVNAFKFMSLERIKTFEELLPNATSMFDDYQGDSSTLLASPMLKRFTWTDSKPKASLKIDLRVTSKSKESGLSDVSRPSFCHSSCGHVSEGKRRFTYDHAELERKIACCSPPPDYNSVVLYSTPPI

**Q.** With `O=C1c2c(O)ccc(Nc3ccc(CCO)cc3)c2C(=O)c2c([N+](=O)[O-])ccc(O)c21` as the compound, how does the AC50 read?
**A.** The AC50 was 0.885 µM (active).

**Q.** With `C=CCOC(=O)CC(C)C` as the compound, how does the outcome read?
**A.** The outcome was “inactive”.

**Q.** How did the AC50 turn out when `CCCCCCCCCCCCCC[P+](CCCC)(CCCC)CCCC` was run?
**A.** Its AC50 is 10 µM (active).
